# Assay results published in the supplement of paper PMC5407854, “Inhibitor of ppGalNAc-T3-mediated O-glycosylation blocks cancer cell invasiveness and lowers FGF23 levels” (eLife, 2017).
# In all, about 1,700 compounds were measured (“T3 sensor activation Q score (MG/GFP ratio z-score vs DMSO controls)”: median about 0.25, highest 2% from about 1.9 on). The full list was thinned out, with the highest values kept by preference.
# System: ppGalNAc-T3 sensor
# Experiment: T3 sensor activation Q score (MG/GFP ratio z-score vs DMSO controls) (SD units); higher = more sensor activation (inhibition of ppGalNAc-T3 glycosylation)
# Conditions: HEK293 sensor cells; 10 µM; 6 h
# Description: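 Cells were treated with compound at 10 uM for 6 h, then MG/GFP ratio was read by flow cytometry (10,000 cells per well, duplicate wells). Q = (R - R_neg)/SD_neg relative to DMSO vehicle controls; the signal rises when the glycosyltransferase is inhibited.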
row,SMILES,T3 sensor activation Q score
1,CN1C2c3ccccc3C3C4c5ccccc5C(C31)C(C2[N+](=O)[O-])N4C (stereo not given),1.1
2,FCCN(CCF)c1cccc(Cl)c1,1.9
3,Oc1cccc2nc3ccccc3nc12,-0.35
4,CC(CC(C#N)(c1ccccc1)c1ccccc1)N1CCCCC1 (stereo not given),0.05
5,C=CCNC(=S)Nc1ccc(OC(=O)Nc2ccc(Cl)c(Cl)c2)cc1,0.4
6,CC12CCC3C(CC=C4CC(O)CCC43C)C1C/C(=C\N1CCCC1)C2=O (stereo not given),1.9
7,CN1C(=O)CC[C@@]2(C)C1=CC[C@@H]1[C@@H]2CC[C@@]2(C)[C@H]1CC[C@]2(C)O,0.4
8,C[C@H]1CC[C@@]2(C)[C@@H](CC[C@@H]3[C@@H]2CC[C@]2(C)[C@@H](O)CC[C@@H]32)C1,3
9,NC(=S)c1cn([C@@H]2O[C@H](CO)[C@@H](O)[C@H]2O)c2ncnc(N)c12,4.95
10,c1ccc2nc(OCCN3CC3)ccc2c1,1
11,c1ccc2c(c1)Sc1ccccc1N2CC1CN2CCC1CC2 (stereo not given),-0.15
12,CC(=O)Nc1cc([As](=O)(O)O)ccc1O,1.4
13,CCOC(=O)c1ccc2[nH]c(-c3ccc(S(=O)(=O)F)cc3)cc(=O)c2c1,0.95
14,C1CC2NCCC3NCCC(N1)N32 (stereo not given),-0.95
15,O=C(OC1CCCCC1)c1ccccc1C(=O)OC1CCCCC1,0.2
16,CCC1CCC(C)N(N=O)C1 (stereo not given),1.05
17,O=c1cccc2n1C[C@H]1C[C@@H]2CN2CCCC[C@@H]12,0.2
18,O=C(NC(=O)c1c(F)cccc1F)Nc1cc(Cl)c(F)c(Cl)c1F,-0.65
19,CC12CCC3C(CCC4Cc5[nH]c6ccccc6c5CC43C)C1CCC2O (stereo not given),0.6
20,CC[C@@]1(O)C(=O)OCc2c1cc1n(c2=O)Cc2cc3ccccc3nc2-1,-1.75
21,O=C1N(c2nncs2)CCN1[N+](=O)[O-],2.65
22,CC1(C)CC(=O)CC(C)(C)N1O,-1.9
23,COc1ccc2c(c1)NP(=S)(Oc1ccccc1)N2 (stereo not given),-0.15
24,Cn1cc(C=O)c2nccnc21,-1.5
25,Nc1nc(N)c2cnnn2n1,0.5
